Laboratory results: the supplement of paper PMC12632987

Assays:
UCHL1, P09936 = experiment: median log2 fold change of GCK-ALFA target abundance (FLAG IP / Myc IP barcode read proportion) (log2 ratio); each designed protein is fused to an ALFA-tag nanobody in HEK293 cells to bring the named protein to FLAG-tagged glucokinase (GCK); Myc marks an untargeted standard; higher = target protein stabilised (more abundant); conditions: target protein: 3xFLAG-MCP-GCK-ALFA reporter; HEK293 landing pad (RPLP)
Outline: (§1)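 An ALFA-nanobody-fused binder library was recombined into HEK293 landing-pad cells and induced with 2 μg mL^−1 doxycycline. Cells were transfected with a plasmid expressing a FLAG-tagged target and a Myc-tagged standard. After 48 h, lysates underwent anti-FLAG and anti-Myc immunoprecipitation, and circular RNA barcodes were reverse transcribed, amplified and sequenced. Target abundance is the per-binder median log2 ratio of FLAG to Myc barcode read proportions. Barcodes needed ≥10^−7 proportion in both replicates, binders ≥3 barcodes per replicate, and a 10^−6 pseudocount was added; the two replicates were pooled.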

GABARAPL2, P60520 = experiment: as above; conditions: target protein: 3xFLAG-MCP-GCK-ALFA reporter; HEK293 landing pad (RPLP)
Outline: as §1

Chain of UCHL1, P09936 (P09936 whole entry, looked up, the tested form may be a part): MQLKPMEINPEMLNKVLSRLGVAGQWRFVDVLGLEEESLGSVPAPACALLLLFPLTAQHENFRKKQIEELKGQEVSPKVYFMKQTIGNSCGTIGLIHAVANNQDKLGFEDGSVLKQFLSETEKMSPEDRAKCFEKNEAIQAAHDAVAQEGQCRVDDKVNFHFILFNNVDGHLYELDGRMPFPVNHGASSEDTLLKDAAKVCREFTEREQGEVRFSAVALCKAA
Chain of GABARAPL2, P60520 (P60520 whole entry): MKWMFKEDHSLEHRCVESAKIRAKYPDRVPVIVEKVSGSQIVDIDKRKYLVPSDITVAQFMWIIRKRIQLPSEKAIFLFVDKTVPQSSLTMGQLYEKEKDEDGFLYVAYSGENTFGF

B1: uchl1_122_7444 (protein)
chain: MLTVEVLVSSSLSEEVLEILEEYASKLLEDLEVEKKKVSPGTILITFTGELKDVSEEEIREIREEALERLSKLQNLTPNEKVSFGNALRRIERQVMQAKK
B1 was tested, and the “median log2 fold change” value (UCHL1, P09936) was 0.0563.

B2: uchl1_122_7447 (protein)
chain: TVTVEVVGRRADIEAIAAVIRAVFAAAGIKVDVEIEELSPTTAKLTVTITVPPVTDEQVDATIAALAAAMAALVEAEGISRALAGIAFTRVERALRRAAA
For B2, the “median log2 fold change” value (UCHL1, P09936) was -0.15.

B3: uchl1_122_7439 (protein)
chain: MLTIEVDVTSSLSPEGLAILREYASELLDNPEFEEELVSPGTLRLTFTGELKDLTPEQIREIANRALARAGADQSLTPNERVSLGNAIRRIARQVARARA
For B3, the “median log2 fold change” value (UCHL1, P09936) was 0.0949.

B4: uchl1_122_7435 (protein)
chain: MITVEVLVTSSLSPAVLAIIKEYASRLLDNAEFELRRVDPGTLLLTVTGELKDVSDEEILAIRREAEERAAKDQTLTPNQRVSFGNALRRIARAVAKALA
In the case of B4, the “median log2 fold change” value (UCHL1, P09936) is reported as -0.0374.

B5: uchl1_122_7446 (protein)
chain: MLTVEVLVSSSLSERVLEILEEYAAALLDNLEVEREEVSPGTRLLTFTGELKDVSEDEIRAIREEALARLAELQDLTPNEKVSFGNALRRIERQVMAARR
B5 was tested, and the “median log2 fold change” value (UCHL1, P09936) was -0.238.

B6: uchl1_122_7438 (protein)
chain: MLTIEVDVTSSLSPEGLEILKEYVSKLLDNPKFEEELVSPGTLRLIFTGELKDLTEEEIREIENEALEKAGANQSLTPNQRVSFGNAVRRIARQVAKARA
For B6, the “median log2 fold change” value (UCHL1, P09936) was 0.324.

B7: uchl1_122_7434 (protein)
chain: MITIEVDVSSSLSPEVLEIIKEFASRLLDNAEFEEEELSPGTRRLTITGELKDVSDEEILEIENEALERASKLQTLTPNERVSFGNALRRIARAVAKARA
For B7, the “median log2 fold change” value (UCHL1, P09936) was 0.213.

B8: uchl1_122_7427 (protein)
chain: TATVEVVGRRETIETIAEIIREVAAEHGLEVEVRIEELSPTTARLVVTVRVPPISDEELAAFERALEERMARAVEEKGLSRAEVGIATTKVIRAVRRANA
B8 was tested, and the “median log2 fold change” value (UCHL1, P09936) was 0.284.

B9: uchl1_122_7451 (protein)
chain: SETVEVVGRRRDIELIAEAIKEVFEKFGVKVEVEIEELSPTTAKLTVTITVPPISDEELEALLAALEEAMRRLVEEEGVPRATAGLAYSRTARAVKRAAA
For B9, the “median log2 fold change” value (UCHL1, P09936) was -0.77.

B10: uchl1_122_7429 (protein)
chain: MVRVEVVGRRRTVEALAEVIREVAARHGIDVRVEIEELSPTTARLVVDIRVPPMSDAALEAALADLERRAAELVERLGLSRAEVGIATTRIVRGIRRAAA
For B10, the “median log2 fold change” value (UCHL1, P09936) was 0.096.

B11: uchl1_122_7432 (protein)
chain: AETVTVIVPKEAAPIIVEVLKEVMAEHGATVEVELEELSENTVKITITIDTSGLTEEQVDAAVADLEERMAERFKEAGINSADAKNAVGRIARAIRRAGA
In the case of B11, the “median log2 fold change” value (UCHL1, P09936) is reported as 0.325.

B12: uchl1_122_7437 (protein)
chain: MITIEVLVSSSISEKVLEIIKKFASKLLKNPKFKIEQVSPGTLKITITGELKDVSEEEIREIYNEALEELGKLQDITPNEKVSANTALRKIARDVARARR
With B12 the “median log2 fold change” value (UCHL1, P09936) was -0.0419.

B13: uchl1_122_7440 (protein)
chain: MITIEIEVSSSLSEKGLEILAEAAKKLLDNAKIEVKEKSPSTKLITITGELKDLSEEEILEIENEALEEAGKDQSLTPNQRVSFGNALRRLAIQYAKAKA
In the case of B13, the “median log2 fold change” value (UCHL1, P09936) is reported as 0.144.

B14: uchl1_122_7453 (protein)
chain: TETVEVVGRRRDVEILAAVIREVFAAAGWTAEVTIEELSPTTARLVVTVTLPPASDEAVDALVAALEAAFREAVEKEGISRAFAGIAYTRVARAVRRAAA
In the case of B14, the “median log2 fold change” value (UCHL1, P09936) is reported as -0.0277.

B15: uchl1_122_7445 (protein)
chain: MLTVEVLVSSSMSPEVLAILEEYASRLLDDLEVEREKVSPGTVLLTFRGRLKDVSEEEIRAIREEALARLAKLQDLTPNEKVSFGNALRRIERQVMRARR
With B15 the “median log2 fold change” value (UCHL1, P09936) was -0.026.

B16: uchl1_122_7441 (protein)
chain: MVTIEVEVSSSLSPEALAILAEAAAELLEDARVEVRELSPSTLLITITGRLKDLSPEEIREIENRALERLGRDQSLTPNQRVSAGNALRRLARQYARAKA
In the case of B16, the “median log2 fold change” value (UCHL1, P09936) is reported as 0.185.

B17: uchl1_122_7448 (protein)
chain: TVTVEVVGRREDIELIAAVIREVFAAAGIEVDVEIEELSPTTARLVVTIRAPPMTDAQVDATIAALAAAMARLVEEAGISRALAGIAFTRVERALRRAAA
With B17 the “median log2 fold change” value (UCHL1, P09936) was 0.0437.

B18: GBRAPL2_93_7424 (protein)
chain: NKVELIVKYLENGKLVKEEREVVSVEEAKAKIEELLKEAVENGEKVSIEIEDKDTGWVFGDYVENEEQAKKALERAKEILEDLAEEGKEVEVTIVIEKIT
For B18, the “median log2 fold change” value (GABARAPL2, P60520) was 0.137.

B19: uchl1_122_7442 (protein)
chain: MLTIEVDVASSVSERTLEILKEYAEELLEDAEFSVEKKSPGTKLLTIKGKLKDVSDDEILEIENKALERAGKDQSITPNERVSFGNALRKIARQVARARA
For B19, the “median log2 fold change” value (UCHL1, P09936) was 0.271.

B20: uchl1_122_7450 (protein)
chain: SETVEVVGRREALEAIAAAIREVLAAFGAEVEVRIEELSPNTARLTVTIRLPPISDARLAELLEALEAAMRRLVEERGVPAATAGLAYSRVARAIRRAAA
With B20 the “median log2 fold change” value (UCHL1, P09936) was 0.143.

B21: uchl1_122_7436 (protein)
chain: MITIEVLVTSSLSPEGLAIIKDYAAKLLKDAEFKEEEVSPGTLLLTITGELKDVSDEEILEIRREAEERASKNQNLTPNERVSFGNALRRIARAVAKAKA
B21 was tested, and the “median log2 fold change” value (UCHL1, P09936) was 0.0349.

B22: uchl1_122_7428 (protein)
chain: METVEVVGRRRAIEAFAEIVREVAAEHGIAVEVEIEELSPTTARLTITFDVPPISDEELAAFEEDLARRVAEAVRELGLSPAEFGIAYTKVVRAVRRANA
In the case of B22, the “median log2 fold change” value (UCHL1, P09936) is reported as -0.0204.

B23: uchl1_122_7430 (protein)
chain: TVTVEAVGRRETMETLAAVITEVLTAAGLTVEVRIEELSPTTARLTVTISGAPLSDAEVDALIEELRRRAAEAVERLGLDRATVGLAVGRVERGVRRLAA
For B23, the “median log2 fold change” value (UCHL1, P09936) was 0.13.

B24: uchl1_122_7449 (protein)
chain: TETVEVVGRRADVEAIAATIRAVFASHGLTVDTTITELSPTTARLTVTVTLPPISDAQVAALEAALEAAMAALVEREGISRAFAGIATTRVIRAVRRAAA
For B24, the “median log2 fold change” value (UCHL1, P09936) was 0.184.

B25: uchl1_122_7426 (protein)
chain: METVEVVGRRETIEALAELIREVAAEHGIEVEVRIEELSPTTARLVVTIRVPPISDEELDALIADLEARAAALVEEKGLPRAEVGIATTKIIRAIRRAAA
B25 was tested, and the “median log2 fold change” value (UCHL1, P09936) was 0.214.

B26: uchl1_122_7452 (protein)
chain: TETVEVVGRRKDIELIAAAIREVAAAAGWTADVEIEELSENTAKLTVTVTLPPVSDAAVDAAEAALEAAMRRLVEEEGLSRAFVGIATTRVIRAIRRAAA
In the case of B26, the “median log2 fold change” value (UCHL1, P09936) is reported as 0.163.

B27: GBRAPL2_93_7425 (protein)
chain: NEVKVTIKHLVDGELVKEEERTVSVEEAKELIKKKLEEAIAAGNKVIIEIDDEDTGWSFGDYVTDEEQAKKALERAKEILEDLAAEGKKVEVEIVIEKIT
In the case of B27, the “median log2 fold change” value (GABARAPL2, P60520) is reported as -0.332.

B28: uchl1_122_7443 (protein)
chain: MLTIEVKVSSSLSERTLEILKKYAEKLLENPKFEVKELSPGTKLLTITGELKDVSDEEILEIRNEALEEAGKDQSITPNERVSFGNALRTISRQVARALA
In the case of B28, the “median log2 fold change” value (UCHL1, P09936) is reported as 0.153.

B29: uchl1_122_7433 (protein)
chain: MITIEVEVTSSLSPEALAILKEYAARLLDNAEFKEEKLSPGTLLLTVTGELKDVTDEEILAIENEALERASKMQTLTPNQRVSFGNALRRIARAVAKALA
For B29, the “median log2 fold change” value (UCHL1, P09936) was 0.0352.

B30: uchl1_122_7431 (protein)
chain: MKTVTVVVRKKDAPILIEIVREVAAEAGMKVEIEEEELSPNVVKLTITIDTTGLTEEQVEAAVEALERRVAEAMKETGSKSTDLRIAVGKIARAIRKAHA
With B30 the “median log2 fold change” value (UCHL1, P09936) was -0.183.

B31: GBRAPL2_93_7423 (protein)
chain: MKVKVTVIELENGEVVRREERELSVEEAKELIRELLAEAIAAGNRVIIEIYDKETGWTFGYYAEDEEQAEKAYERTSEVLEDLAAEGKEVEVTITIERLE
B31 was tested, and the “median log2 fold change” value (GABARAPL2, P60520) was -0.302.

B32: uchl1_143_7454 (protein)
chain: GMVHMEVEVIHIEVSEEDTPEEIREKIMEAMKKAVEKGKAIRIIITVPPDANKRLMVNTTARRAAREFAQEYKDKLKYLEIYARDKETGKEDLIAEIINP
B32 was tested, and the “median log2 fold change” value (UCHL1, P09936) was -0.0697.
